Assay results taken from PubChem BioAssay (Tox21).
Calls of active or inactive are those of the source. Where a call stands in place of a potency, no number is given. Calls follow the shape of the full dose curve.

Assay: G protein-coupled receptor (GPCR) small molecule agonists, calcium flux assay: HEK293 wild type cell line counter screen (AID 1920065)
Conditions: HEK293 WT calcium flux, fluorescence, agonist mode; series mostly up to 57.6 µM
From the text: U.S. Tox21 Program National Center for Advancing Translational Sciences [NCATS] Division of Preclinical Innovation [DPI] U.S. Environmental Protection Agency [EPA] National Institutes of Environmental Health Sciences [NIEHS] National Toxicology Program [NTP] U.S. Food and Drug Administration [FDA] Assay overview: The increased intracellular calcium release that occurred upon G protein-coupled receptor (GPCR) activation led to the frequent use of calcium flux assays to detect GPCR activation. For the purpose of studying and screening compounds that may activate GPCR, receptor-overexpressing models were typically generated using Hek293 wild-type (WT) cells. In order to eliminate the compounds that may have induced calcium release for non-specific activation, a counter-assay utilizing calcium flux on Hek293 WT cells was performed. The data were formulated in order to serve as a control for any calcium flux detection utilizing Hek293 cells with either GPCR overexpression or gene modification. The procurement of Hek293 WT cells from ATCC. Fluorescence intensity can be utilized to determine the activation of the compound in a calcium flux assay. As a counter control, this cell line was utilized to screen the Tox21 10K compound library.
Assay Protocol Summary: Hek293 cells were dispensed at 1500cells/4uL/well in 1536-well black wall/clear bottom plates using a multidrop dispenser. After the assay plates were incubated at a 37 C/5% CO2 incubator for 18 hours, 4 uL of Calcium Dye Solution was added to each well. The plates were incubated at 37 C for 1 hour. For agonist mode, 23 nL of compounds dissolved in DMSO, positive control (ATP) or DMSO only was transferred to the assay plate by a pin tool station. The fluorescence intensity in the plates was measured using FDSS 7000EX kinetic plate reader with a filter set of Ex/Em=480/540 for 3 min at 1 sec intervals. Each test compound was measured at 15 concentrations and in triplicates.
In the case of `ClC(Cl)Br`, the Potency is reported as “inactive”. For `O=[N+]([O-])C(Br)Br`, the Potency was “inactive”. For `CCCCn1cc[n+](C)c1` (tested in a mixture with another compound), the Potency was “inactive”. In the case of `CCN(CC)C(=O)N[C@@H]1C=C2c3cccc4[nH]cc(c34)C[C@@H]2N(C)C1`, the Potency is reported as “inactive”. In the case of `CC(C)N(Cc1ccccc1)C(=O)C(C)(C)C`, the Potency is reported as “inactive”. In the case of `O=S(=O)(Cl)c1ccccc1`, the Potency is reported as “inactive”. For `N#Cc1c[nH]cc1-c1cccc2c1OC(F)(F)O2`, the Potency was “inactive”. With `CN(C1CCCCC1)C1CCCCC1` the Potency was “inactive”. With `CCOC(=O)CCN(SN(C)C(=O)Oc1cccc2c1OC(C)(C)C2)C(C)C` the Potency was “inactive”. In the case of `N[C@@H]1C[C@H]1c1ccccc1`, the Potency is reported as “inactive”. In the case of `BrCC1CO1` (stereo not given), the Potency is reported as “inactive”. For `CCCN(CCC)c1c([N+](=O)[O-])cc(S(C)(=O)=O)cc1[N+](=O)[O-]`, the Potency was “inactive”. In the case of `[C-]1=CC=CC1.[Cl][Zr+2][Cl].c1cc[cH-]c1`, the Potency is reported as “inactive”. In the case of `CC1(C)[C@H](C=C(Cl)Cl)[C@@H]1C(=O)O[C@@H](C#N)c1cccc(Oc2ccccc2)c1`, the Potency is reported as “inactive”. For `CCOP(=S)(OCC)Oc1cc(Cl)c(Br)cc1Cl`, the Potency was “inactive”. For `CC(C)(OO)c1ccccc1`, the Potency was “inactive”. With `O=C(N/N=C/c1ccc([N+](=O)[O-])o1)c1cc([N+](=O)[O-])cc([N+](=O)[O-])c1O` the Potency was “inactive”. For `COP(N)(=S)OC`, the Potency was “inactive”. For `CN(C)CCc1c[nH]c2cccc(O)c12`, the Potency was “inactive”. In the case of `C#CC1(O)CCCCC1`, the Potency is reported as “inactive”. For `O=CC=O`, the Potency was “inactive”. For `CC(C)=CCOc1c2occc2cc2ccc(=O)oc12`, the Potency was “inactive”. For `CC(=O)Nc1cc([As](=O)(O)O)ccc1O`, the Potency was “inactive”. In the case of `O=[N+]([O-])c1ccc(Oc2ccc(C(F)(F)F)cc2[N+](=O)[O-])cc1`, the Potency is reported as “inactive”. With `Oc1c(Br)c(Br)c(Br)c(Br)c1Br` the Potency was “inactive”. In the case of `N#CCc1ccc(Cl)cc1`, the Potency is reported as “inactive”. With `CS/C(C)=N/OC(=O)N(C)SN(C)C(=O)O/N=C(\C)SC` the Potency was “inactive”. In the case of `O=C(O)c1c(Cl)ccc2cc(Cl)cnc12`, the Potency is reported as “inactive”. For `Oc1c(Cl)cccc1Cl`, the Potency was “inactive”. In the case of `CCN(CC)CCOC(=O)C(C)(c1ccccc1)c1ccccc1`, the Potency is reported as “inactive”. With `Cc1nc2ccccc2c(=O)n1-c1ccccc1Cl` the Potency was “inactive”. For `CC(C)Br`, the Potency was “inactive”. For `Nc1cc(Cl)ccc1O`, the Potency was “inactive”. With `FC(F)(F)c1cccc(C2=CCN(CCc3ccc4ccccc4c3)CC2)c1` the Potency was “inactive”. With `O=c1[nH]c2ccccc2n1C1CCNCC1` the Potency was “inactive”. For `O=C1OC(=O)C2C1C1(Cl)C(Cl)=C(Cl)C2(Cl)C1(Cl)Cl` (stereo not given), the Potency was “inactive”. With `O=[N+]([O-])c1cc([N+](=O)[O-])c2ccccc2c1` the Potency was “inactive”. For `COC(=O)c1ccccc1S(=O)(=O)NC(=O)N(C)c1nc(C)nc(OC)n1`, the Potency was “inactive”. For `S=C=NCCc1ccccc1`, the Potency was “inactive”. For `CC(C)CCCCCCCOP(=O)(Oc1ccccc1)Oc1ccccc1`, the Potency was “inactive”.
